Rows were chosen to be rich in hits. Some 2.4% of all compounds tested hit in one or more screens of this group.
HepG2 tox-1: counter-screen for TGF-b inhibitors: cytotoxicity in HepG2 cells | HepG2 CAGA-GFP viability, ATP luminescence, 18 h | Potency, µM (doses to about 46.1 µM), without a hit: top-dose activity change, negative = cytotoxicity, hits mostly cytotoxic | 0.76% of 410,000 active | AID 588856
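CellTiter-Glo luminescence gave cytotoxicity after 18 hours at 37 degrees C. The cells were HepG2 CAGA-GFP in 1% FBS DMEM, stimulated with 500 pg/mL TGF-beta after compound addition. %Activity was normalised to no-cell wells (complete cell-killing) and DMSO (no toxicity), and curves were fitted and classified.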
ATXN viability: cell viability loss in ATXN counter-screen; 0.49% of 400,000 active; Potency, µM (series often up to 56.7 µM), actives largely listed as cytotoxic; S2 cells (HEK-293 line with an ATXN2-luciferase reporter) viability, CellTiter-Fluor protease fluorescence, 24 h; note: nearly all actives have a fitted effect of over 40% in size
Apoferritin bind: binds horse apoferritin like a general anesthetic. P02791. 0.074% of 350,000 active. apoferritin/1-aminoanthracene competitive binding, fluorescence. AID 485281. Potency, µM (top dose mostly 77.5 µM), inactives show at the highest dose activity change, negative = displacement, hits mostly inhibitors; note: % is set by controls: 0 for no effect and ±100 for the full control effect; nearly all actives have a fitted effect of over 20% in size
Target sequence (P02791 2-175 limits assumed): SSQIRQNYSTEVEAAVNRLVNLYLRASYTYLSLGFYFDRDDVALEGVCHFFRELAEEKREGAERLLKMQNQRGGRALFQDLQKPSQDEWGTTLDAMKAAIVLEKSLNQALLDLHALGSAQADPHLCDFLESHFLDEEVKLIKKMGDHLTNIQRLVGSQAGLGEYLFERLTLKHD
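Read-out: endpoint 1-AMA fluorescence, excitation 380 nm and emission 535 nm, after compounds sit 10 min at room temperature with 10 uM horse-spleen apoferritin in 50% saturated 1-AMA/PBS. Values come from four-parameter Hill fits.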
ATXN2 expr inh: inhibitors of ATXN2 expression; HEK-293 ATXN2-luciferase reporter, luminescence, 24 h; Potency, µM (top dose mostly 57 µM), without a hit: at the top dose activity change, negative = inhibition, most hits filed as inhibitors; 0.72% of 360,000 active; note: % is set by controls: 0 for no effect and ±100 for the full control effect; nearly all actives have a fitted effect of over 55% in size
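ATXN2-luciferase reporter cells (luciferase flanked by upstream and downstream ATXN2 gene portions) were treated 24 h at 37 °C with compounds at up to 57 uM. SteadyGlo luminescence gave expression; GF-AFC fluorescence gave viability.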
TGFb inhibitor: inhibitors of TGF-b signaling; 1.2% of 410,000 active; HepG2 CAGA-GFP TGF-b/SMAD3 reporter, GFP fluorescence, 18 h; TGF-beta stimulated, 500 pg/mL final; AID 588855; Potency, µM (titrated, usually from 46.1 µM), for inactives: at the highest dose activity, negative = inhibition, usual class: inhibitors; note: % is set by controls: 0 for no effect and ±100 for the full control effect; nearly all actives have a fitted effect of over 65% in size
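Per well, imaged GFP fluorescence of HEPG2 CAGA-GFP cells gives the signal; cells get compound, then TGF-beta (500 pg/mL final), 18 h at 37 degrees C; %Activity versus -TGF-beta and +DMSO controls.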
TGFb confirm: confirmation of TGF-b signaling inhibitors in HepG2 reporter cells | HepG2 CAGA-GFP TGF-b reporter, GFP fluorescence, 18 h; cells stimulated with TGF-beta, 500 pg/mL | Potency, µM (highest dose often 46.1 µM), for the others: at the highest dose activity, negative = inhibition, hits mostly inhibitors | shares compounds with TGFb inhibitor | 63% of 1,600 active; note: % is set by controls: 0 for no effect and ±100 for the full control effect; nearly all actives have a fitted effect of over 65% in size
HepG2 tox-2: counter-screen for TGF-b inhibitors: cytotoxicity in HepG2 cells. 27% of 1,600 active. HepG2 CAGA-GFP viability, ATP luminescence, 18 h; cells stimulated with TGF-beta, 500 pg/mL. AID 720535. Potency, µM (top dose mostly 46.1 µM), inactives show at the top dose activity, negative = cytotoxicity, actives largely listed as inhibitors. shares compounds with TGFb inhibitor; note: % is set by controls: 0 for no effect and ±100 for the full control effect; nearly all actives have a fitted effect of over 70% in size
TGFb CCL64 inh: blocks TGF-b signaling in CCL64 reporter cells | shares compounds with TGFb inhibitor | CCL64 CAGA-GFP reporter, TGF-b stimulated, GFP fluorescence, 18 h | Potency, µM (top dose mostly 46.1 µM), for the others: top-dose activity, negative = inhibition, actives largely listed as inhibitors | 41% of 1,600 active; note: nearly all actives have a fitted effect of over 65% in size
TGFb COP inh: validation of TGF-b inhibitors in HepG2 COP promoter reporter | shares compounds with TGFb inhibitor | HepG2 COP-GFP TGF-b reporter, GFP fluorescence, 18 h; cells stimulated by added recombinant TGF-beta | Potency, µM (titrated, usually from 46.1 µM), for the others: at the top dose activity, negative = inhibition, actives largely listed as inhibitors | 3% of 1,600 active | AID 720537; note: nearly all actives have a fitted effect of over 70% in size
* hit, by the source's call; i = inactive; ? = inconclusive; . = no result shown; [ ] = dose if it differs, or a comment. Calls come from the whole dose curve; as a rule, active = well fitted curve in the direction sought with a large enough effect; inconclusive = small, poorly fitted or top-dose-only effect, or another doubt; inactive = no such curve, though single readings can be large; an effect the other way counts as inactive or inconclusive. Potency is the fitted concentration of half-maximal effect.

SMILES	HepG2 tox-1	ATXN viability	Apoferritin bind	ATXN2 expr inh	TGFb inhibitor	TGFb confirm	HepG2 tox-2	TGFb CCL64 inh	TGFb COP inh
COc1ccc(C2=Nn3c(nnc3-c3ccccc3OC)SC2)c(OC)c1	.	.	-7%	.	.	.	.	.	.
CC[C@]12c3[nH]c4cc(-c5ccco5)ccc4c3CCN1C(=O)[C@@H](CC(=O)NCC13CC4CC(CC(C4)C1)C3)C[C@@H]2C(=O)N1CCN(C(=O)c2ccco2)CC1	0%	?	.	?	13µM*	?	-20%	?	28%
Cc1c(F)cc2c(=O)c(C(=O)O)cn3c2c1CCC3C (stereo not given)	.	i	.	10%	.	.	.	.	.
Cc1ccc2nc(/C(C#N)=C\c3ccc([N+](=O)[O-])o3)[nH]c2c1	5µM*	.	-12%	5.6µM*	?	16µM*	6.5µM*	4.6µM*	5%
CC1=C(C(=O)OC2CCCCC2)C(c2ccccc2Br)NC(=O)N1 (stereo not given)	10%	i	-18%	-13%	?	.	.	.	.
O=C(O)CCC1CCC(c2cc(F)ccc2F)(S(=O)(=O)c2ccc(Cl)cc2)CC1 (stereo not given)	.	.	.	25%	.	.	.	.	.
CC(=O)OC[C@@H]1O[C@@H](O/N=C2/C[C@@H](O)[C@@H](O)[C@@H]3[C@@H]4C(=O)N([C@@H](C)c5ccccc5)C(=O)[C@H]4CC[C@@H]23)[C@H](OC(C)=O)[C@H](OC(C)=O)[C@@H]1OC(C)=O	.	.	-5%[15.3 µM]	.	.	.	.	.	.
C#CCOCCOCCOCCNc1nc(N2CCN(C(=O)CCCCCCCCCCNC(=O)[C@@H](CCC(=O)O)n3cc(CCCCCN)nn3)CC2)nc(N2CCN(C(=O)CCCCCCCCCCNC(=O)[C@H]([C@@H](C)CC)n3cc(CCCCCN)nn3)CC2)n1	-66%	?	.	-25%	?	.	.	.	.
CCn1c(CCCOc2ccc(Cl)cc2Cl)nnc1SCC(=O)Nc1cc(F)ccc1C	4%	i	30%	1%	13µM*	13µM*	?	-16%	-9%
CCCc1cc(=O)n2[nH]c(C)c(-c3ccccc3)c2n1	-27%	i	-7%	-32%	-5%	.	.	.	.
NCCC(=O)[N-][C@@H](Cc1cnc[nH]1)C(=O)O.[Zn]	.	i	.	.	.	.	.	.	.
CCSc1n[nH]c2nc3c(c(=O)n12)C1(CCCC1)Cc1ccccc1-3	-7%	.	1%	0%	-5%	.	.	.	.
Cc1cccc(N2CCN(C(=O)C3COc4ccccc4O3)CC2)c1C (stereo not given)	-37%	i	8%	.	11µM*	16µM*	-16%	?	-3%
Cc1ccc(Nc2nc(-c3cccnc3)nc3ccccc23)cc1	20µM*	?	4%	?	?	?	?	?	36%
Cc1cc(C(=O)Nc2ccccc2-c2nc(CNC(=O)c3ccc(F)cc3F)c(C)o2)c(C)o1	.	i	.	.	.	.	.	.	.
CN(C)CCCN(C(=O)CCOc1ccccc1)c1nc2ccc(F)cc2s1	-125%	?	-10%	.	3.5µM*	15µM*	?	8.2µM*	?
CN(C)/[N+]([O-])=N/Oc1cc(F)c([N+](=O)[O-])cc1[N+](=O)[O-]	-11%	.	.	.	-10%	.	.	.	.
O=C(NCc1ccc2c(c1)OCO2)c1nc(S(=O)(=O)Cc2ccccc2)ncc1Cl	-144%	?	-1%	?	10µM*	2.3µM*	3.7µM*	2.6µM*	23µM*
COCCNc1nc(N)c([N+](=O)[O-])c(NC2CCCCC2)n1	-7%	i	-4%	-20%	0%	.	.	.	.
CC(=O)Nc1ccc(NC2=C(Cl)C(=O)c3ccccc3C2=O)cc1	3.5µM*	.	-6%	?	3.5µM*	5.2µM*	15µM*	2.9µM*	?
NC(=O)CC(NC(=O)Cc1cccc2ccccc12)c1ccc(N2CCc3ccccc3C2)c([N+](=O)[O-])c1 (stereo not given)	-25%	35µM*	-18%	?	13µM*	?	?	?	45%
CCOC(=O)c1cc([N+](=O)[O-])sc1NC(=O)c1ccc(S(=O)(=O)N2CC3(C)CC2CC(C)(C)C3)cc1 (stereo not given)	6%	?	1%	-25%	?	?	?	?	-8%
CC(C)(C)n1ncc2c(=O)n(Cc3cccc(-c4ccccc4)c3)cnc21	-28%	.	.	.	?	.	.	.	.
CC[N+]1(CC(=O)c2ccc(Br)cc2)CCCCC1	-20%	.	.	.	-5%	.	.	.	.
CC(C)(C)n1ncc2c(=O)n(Cc3ccccc3-c3ccccc3)cnc21	-16%	.	.	.	-29%	.	.	.	.
SMILES	HepG2 tox-1	ATXN viability	Apoferritin bind	ATXN2 expr inh	TGFb inhibitor	TGFb confirm	HepG2 tox-2	TGFb CCL64 inh	TGFb COP inh
CC(C)(C)c1nnc(NC(=O)CCS(=O)(=O)c2ccccc2)s1	6%	?	-5%	28%	7.1µM*	3.7µM*	-10%	?	30%
COc1cccc(-c2csc3ncnc(Sc4nnnn4C)c23)c1	10%	?	.	?	?	.	.	.	.
CCCc1cc(=O)n2[nH]cc(-c3ccc(Cl)cc3)c2n1	11µM*	?	-5%	10µM*	5µM*	26µM*	?	12µM*	87%
O=C(Cn1nc(-c2ccc(Cl)cc2)ccc1=O)NCc1ccc2c(c1)OCO2	-19%	i	?	-3%	-6%	.	.	.	.
O=C(Nc1ccc(Cl)c(Cl)c1)Nc1ccc(N2CCCC2)c(S(=O)(=O)Nc2ccccc2Cl)c1	-26%	?	5%	?	3.2µM*	4.6µM*	7.3µM*	0.58µM*	86%
Cc1ccc(CNc2ncnc3sc(C(=O)N4CCC(N5CCCC(O)C5)CC4)c(C)c23)o1 (stereo not given)	.	i	.	.	.	.	.	.	.
